Results filed as inconclusive are left out. Active and inactive are the calls of the source. The call rests on the fitted dose curve.
Columns and labels:
[1] = molecular target: Acetylcholinesterase (Homo sapiens) (UniProt P22303); test: Acetylcholinesterase (AChE) small molecule antagonists: colormetric cell-based qHTS assay (AID 1347395); further: nearly all actives have a fitted effect of over 30% in size; further: potency means the concentration at half of the fitted maximal effect
Outline: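 SH-SY5Y cells; cpd 30 min 37 C; + DTNB/acetylthiocholine, 90 min 37 C; colorimetric thiocholine read; qHTS.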

[2] = molecular target: Acetylcholinesterase (Homo sapiens) (UniProt P22303); test: Acetylcholinesterase (AChE) small molecule antagonists: enzyme-based qHTS assay (AID 1347397); details: Potency: AChE enzyme activity inhibition; outcome: AChE enzyme activity inhibition; further: nearly all actives have a fitted effect of over 55% in size; further: potency means the concentration at half of the fitted maximal effect
Outline: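 First, recombinant human AChE (50 mU/mL as dispensed) received test compound or DMSO. Second, plates stood 30 min at room temperature. Third, DTNB and acetylthiocholine were added, followed by 10 min at room temperature and colorimetric detection.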

[3] = molecular target: Acetylcholinesterase (Homo sapiens) (UniProt P22303); test: Acetylcholinesterase (AChE) small molecule antagonists: fluorescence cell-based qHTS assay (AID 1347398); details: Potency: AChE activity; outcome: AChE activity; further: nearly all actives have a fitted effect of over 50% in size; further: potency means the concentration at half of the fitted maximal effect
Outline: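 Homogeneous quantitative HTS format. SH-SY5Y cells seeded at 2,000 per well settle overnight at 37 C. Compound pretreatment runs 30 min (37 C, 5% CO2); substrate/probe mix then reacts 40 min at RT before reading 490/520 nm.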

[4] = molecular target: Acetylcholinesterase (Homo sapiens) (UniProt P22303); test: Acetylcholinesterase (AChE) small molecule antagonists: enzyme-based qHTS assay with human liver microsomes (AID 1347399); details: Potency: qHTS inhibition; outcome: qHTS inhibition; further: nearly all actives have a fitted effect of over 60% in size
Outline: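 Recombinant human AChE (50 mU/mL in the enzyme mix) and human liver microsomes (0.25 mg/mL final) were preincubated with compound and NADPH (0.25 mg/mL final) for 30 min at 37 C. Acetylthiocholine/DTNB was then added; thiocholine was read colorimetrically after 10 min at room temperature.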
On the % scale 0 is the no-effect control and ±100 the full control effect.

Sequence of Acetylcholinesterase (Homo sapiens) (P22303 whole entry, looked up): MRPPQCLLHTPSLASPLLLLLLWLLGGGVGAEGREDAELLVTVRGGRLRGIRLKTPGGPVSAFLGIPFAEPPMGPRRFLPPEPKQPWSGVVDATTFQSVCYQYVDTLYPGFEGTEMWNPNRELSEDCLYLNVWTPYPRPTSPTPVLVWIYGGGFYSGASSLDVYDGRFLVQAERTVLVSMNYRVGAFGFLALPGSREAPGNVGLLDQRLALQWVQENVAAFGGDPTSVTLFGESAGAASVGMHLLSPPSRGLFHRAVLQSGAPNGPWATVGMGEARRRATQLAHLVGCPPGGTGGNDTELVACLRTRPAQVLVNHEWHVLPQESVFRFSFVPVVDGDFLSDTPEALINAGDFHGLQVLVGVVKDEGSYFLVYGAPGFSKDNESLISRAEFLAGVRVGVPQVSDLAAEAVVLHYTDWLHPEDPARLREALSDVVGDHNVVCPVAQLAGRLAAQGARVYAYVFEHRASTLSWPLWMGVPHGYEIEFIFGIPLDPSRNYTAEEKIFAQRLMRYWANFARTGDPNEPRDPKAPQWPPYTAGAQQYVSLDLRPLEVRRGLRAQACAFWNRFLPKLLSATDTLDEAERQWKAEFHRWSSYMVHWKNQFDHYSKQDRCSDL

Cn1ccc2cc3c(cc21)CCN3C(=O)Nc1cccnc1
inactive: activity, negative = inhibition [1] -3.7% [at 23.6 µM] | activity change, negative = inhibition [2] -19.7% [at 23.6 µM] | activity change, negative = inhibition [3] -28.9% [at 23.8 µM]

NCCNCCN
inactive: Potency [1] | Potency [2] | Potency [3]

O=[N+]([O-])c1ccc(O)cc1C(F)(F)F
inactive: Potency [1] | Potency [2] | Potency [3]

N[C@H](C(=O)O)c1ccc(O)cc1
inactive: activity, negative = inhibition [1] 0% [at 23.6 µM] | activity change, negative = inhibition [2] 0.185% [at 23.6 µM] | activity change, negative = inhibition [3] 10.4% [at 23.8 µM]

CCCCCC/C=C/C=O
inactive: Potency [1] | Potency [2] | Potency [3]

O=C(O)CNc1ccccc1
inactive: Potency [1] | Potency [2] | Potency [3]

CCOC(=O)c1c(N)sc2c1CCN(Cc1ccccc1)C2
active: Potency [1] 12.3 µM | Potency [2] 24.5 µM | Potency [3] 12.3 µM

O=S(=O)(c1cccc2cnccc12)N1CCCNCC1
inactive: Potency [1] | Potency [2] | Potency [3]

COc1ccc(OC)c(C(O)CNC(=O)CN)c1 (configuration not stated)
inactive: Potency [1] | Potency [2] | Potency [3]

Cc1ccccc1S(N)(=O)=O
inactive: Potency [1] | Potency [2] | Potency [3] | Potency [4]

c1ccc2c(c1)CCc1ccccc1N2
inactive: Potency [1] | Potency [2] | Potency [3] | Potency [4]

CN(C)C(=O)C(CCN1CCC(O)(c2ccc(Cl)cc2)CC1)(c1ccccc1)c1ccccc1
inactive: Potency [1] | Potency [2] | Potency [3]

O=C(O)CC(O)C(=O)O (configuration not stated)
inactive: Potency [1] | Potency [2] | Potency [3] | Potency [4]

Nc1cc(N)cc(C(=O)O)c1
inactive: Potency [1] | Potency [2] | Potency [3] | Potency [4]

CCOC(=O)n1ccn(C)c1=S
inactive: Potency [1] | Potency [2] | Potency [3] | Potency [4]

CC(=O)OC[C@H]1O[C@@H](OC(C)=O)[C@H](OC(C)=O)[C@@H]1OC(C)=O
inactive: Potency [1] | Potency [2] | Potency [3] | Potency [4]

CC(C)(C)C1=CC(=O)C=C(C(C)(C)C)C1=O
inactive: Potency [1] | Potency [2] | Potency [3] | Potency [4]

N#CCCN(CCO)CCO
inactive: Potency [1] | Potency [2] | Potency [3] | Potency [4]

O=C1Nc2ccc([N+](=O)[O-])cc2C1=O
inactive: Potency [1] | Potency [2] | Potency [3] | Potency [4]

NC(CO)(CO)CO
inactive: outcome [1] | outcome [2] | outcome [3] | outcome [4]

CC(=O)OCC(=O)[C@@]1(O)CC[C@H]2[C@@H]3CCC4=CC(=O)CC[C@]4(C)[C@H]3C(=O)C[C@@]21C
inactive: Potency [1] | Potency [2] | Potency [3] | Potency [4]

COC(=O)/C=C(\C)CCC=C(C)C
inactive: Potency [1] | Potency [2] | Potency [3] | Potency [4]

CC1=C(O)C(=O)OC1C (configuration not stated)
inactive: Potency [1] | Potency [2] | Potency [3] | Potency [4]

CC(=O)CC(=O)N(C)C
inactive: Potency [1] | Potency [2] | Potency [3] | Potency [4]

CCOC(=O)c1c(C)n(C)c2ccc(O)cc12
inactive: Potency [1] | Potency [2] | Potency [3] | Potency [4]

CC(=O)Nc1ccc(C(=O)O)cc1
inactive: Potency [1] | Potency [2] | Potency [3] | Potency [4]

O=C1NCCN1
inactive: Potency [1] | Potency [2] | Potency [3] | Potency [4]

CN(C)CCOCCN(C)C
inactive: Potency [1] | Potency [2] | Potency [3] | Potency [4]

Cc1cccc2cccnc12
inactive: Potency [1] | Potency [2] | Potency [3] | Potency [4]

Cc1ccc(C(=O)Nc2ccc(S(=O)(=O)O)c3cc(S(=O)(=O)O)cc(S(=O)(=O)O)c23)cc1NC(=O)c1cccc(NC(=O)Nc2cccc(C(=O)Nc3cc(C(=O)Nc4ccc(S(=O)(=O)O)c5cc(S(=O)(=O)O)cc(S(=O)(=O)O)c45)ccc3C)c2)c1
inactive: Potency [1] | Potency [2] | Potency [3] | Potency [4]

CC(C)CC(C)CC(O)CC(C)C (configuration not stated)
inactive: Potency [1] | Potency [2] | Potency [3] | Potency [4]

COc1ccccc1C=O
inactive: Potency [1] | Potency [2] | Potency [3] | Potency [4]

CCOC(=O)C(C)(C)Oc1ccc(Cl)cc1
inactive: Potency [1] | Potency [2] | Potency [3] | Potency [4]

O=[N+]([O-])c1ccc2nc[nH]c2c1
inactive: Potency [1] | Potency [2] | Potency [3] | Potency [4]

COc1cc([C@H]2Oc3cc([C@H]4Oc5cc(O)cc(O)c5C(=O)[C@@H]4O)ccc3O[C@@H]2CO)ccc1O
inactive: Potency [1] | Potency [2] | Potency [3] | Potency [4]

CCCSSCCC
inactive: Potency [1] | Potency [2] | Potency [3] | Potency [4]

N=c1nc(N2CCCCC2)cc(N)n1O
inactive: Potency [1] | Potency [2] | Potency [3] | Potency [4]

Fc1ccc(C(c2ccc(F)cc2)N2CCNCC2)cc1
inactive: Potency [1] | Potency [2] | Potency [3] | Potency [4]

CSCCC=O
inactive: Potency [1] | Potency [2] | Potency [3] | Potency [4]

Cc1ccsc1C(=CCCN1CCC[C@@H](C(=O)O)C1)c1sccc1C
inactive: Potency [1] | Potency [2] | Potency [3] | Potency [4]

CNC(=O)[C@H]1O[C@@H](n2cnc3c(NCc4cc(Cl)ccc4OCc4cc(C)no4)ncnc32)[C@H](O)[C@@H]1N
inactive: Potency [1] | Potency [2] | Potency [3] | Potency [4]

COC(=O)Nc1ccc(Cl)c(Cl)c1
inactive: Potency [1] | Potency [2] | Potency [3] | Potency [4]

Cc1cc(C)c(S(=O)(=O)O)cc1N=Nc1cc(S(=O)(=O)O)c2ccccc2c1O
inactive: Potency [1] | Potency [2] | Potency [3] | Potency [4]

CCC(=O)Nc1ccc(O)cc1
inactive: Potency [1] | Potency [2] | Potency [3] | Potency [4]

OC/C=C/c1ccccc1
inactive: Potency [1] | Potency [2] | Potency [3] | Potency [4]

COc1ccc(Cc2cnc(N)nc2N)cc1OC
inactive: Potency [1] | Potency [2] | Potency [3] | Potency [4]

CC(=O)OC/C=C(/C)CCC=C(C)C
inactive: Potency [1] | Potency [2] | Potency [3] | Potency [4]

OC[C@H](Cc1cccc(O)c1)[C@H](CO)Cc1cccc(O)c1
inactive: Potency [1] | Potency [2] | Potency [3] | Potency [4]

N[C@@H](CSSC[C@H](N)C(=O)O)C(=O)O
inactive: activity, negative = inhibition [1] 3.18% [at 0.435 µM] | activity change, negative = inhibition [2] 0.405% [at 0.435 µM] | activity change, negative = inhibition [3] 2.04% [at 0.439 µM] | activity change, negative = inhibition [4] -2.13% [at 0.435 µM]

CCOC(=O)c1ccc(OC(=O)CCCCCN=C(N)N)cc1
inactive: outcome [1] | outcome [2] | outcome [3] | outcome [4]

CCCCCCCCCCCCCCO
inactive: Potency [1] | Potency [2] | Potency [3] | Potency [4]

CNS(=O)(=O)c1cc(C(=O)N2CCC(CCN3C4CCC3CC(n3c(C)nc5ccccc53)C4)(c3cccc(F)c3)CC2)c(Cl)cc1F (configuration not stated)
active: Potency [1] 8.94 µM | Potency [3] 7.96 µM
inactive: Potency [2] | Potency [4]

CC(=O)N1CCN(c2ccc(OC[C@H]3CO[C@](Cn4ccnc4)(c4ccc(Cl)cc4Cl)O3)cc2)CC1
active: Potency [1] 35.6 µM | Potency [3] 31.7 µM
inactive: Potency [2] | Potency [4]
